Sampled rows, rich in hits. Any-hit rate of the full collection: about 19%.
KB-3-1 tox: KB-3-1 parental cell cytotoxicity; KB-3-1 viability, CellTiter-Glo ATP luminescence, 72 h; Potency, µM (doses to about 46.1 µM), hits mostly cytotoxic; hit rate 1.4% among 400,000; AID 1347075; further: nearly all actives have a fitted effect of over 60% in size
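72 h, 37 °C compound treatment of KB-3-1 parental cells; CellTiter-Glo added, 10 min, luminescence read. Data corrected against DMSO-only plates and normalized before curve fitting.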
HT1080 IDH1KD tx: HT-1080 IDH1 knockdown cell toxicity (counter line). hit rate 2% among 360,000. HT-1080 IDH1 knockdown viability, ATP luminescence, 48 h. AID 686971. Potency, µM (doses to about 46.1 µM), for inactives: at the highest dose activity, negative = toxicity, hits mostly cytotoxic;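 further: 0% = DMSO wells and -100% = cell-free medium wells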
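After a 2 h attachment period, IDH1KD HT-1080 cells took pin-transferred compound for 48 h at 37 °C; ATP-based luminescence after 10 min room-temperature reagent incubation reported viability.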
KB-V1 cytotox: kills drug-selected multidrug resistant KB-V1 cells; KB-V1 MDR cells viability, CellTiter-Glo, 72 h; Potency, µM (highest dose often 46.1 µM), most hits filed as cytotoxic; hit rate 3.4% among 400,000; AID 1347076; further: nearly all actives have a fitted effect of over 60% in size
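Cytotoxicity via CellTiter-Glo luminescence after 72 h compound exposure at 37 degrees C. Cells: drug-selected KB-V1 line, DMEM phenol-red free plus 10% FBS. Compounds tested at multiple concentrations; normalized data fitted to concentration-effect curves.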
HT1080-NT tox: kills 2HG-producing HT-1080-NT fibrosarcoma cells; HT-1080-NT fibrosarcoma viability, CellTiter-Glo ATP luminescence, 48 h; Potency, µM (doses to about 46.1 µM), inactives show at the top dose activity, negative = less viability, most hits filed as cytotoxic; hit rate 1.6% among 360,000;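 further: NT is the 2HG producing partner of a matched IDH1 knockdown line; 0% = DMSO-treated cells and -100% = media-only wells without cells; nearly all actives have a fitted effect of over 55% in size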
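Fibrosarcoma NT cells, 750 per well in 5% FBS RPMI, were exposed to compound for 48 hours. Viability: CellTiter-Glo luminescence.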
TDP1 cell noCPT: qHTS for Inhibitors of human tyrosyl-DNA phosphodiesterase 1 (TDP1): qHTS in cells in absence of CPT; Potency, µM (top dose mostly 46.2 µM), for inactives: top-dose activity change, negative = growth inhibition, actives largely listed as inhibitors; hit rate 15% among 420,000; DT40 Tdp1-/- hTDP1 cells, no CPT, ATP luminescence, 48 h; further: nearly all actives have a fitted effect of over 55% in size
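No-CPT arm: Tdp1-/-;hTDP1 DT40 cells (400/well) plus compounds, incubated ≥48 hr at 37 °C. Readout CellTiter-Glo luminescence.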
DT40 TDP1 CPT: DT40-hTDP1 cell growth loss with CPT; Potency, µM (series often up to 46.2 µM), for inactives: at the highest dose activity change, negative = growth inhibition, hits mostly inhibitors; hit rate 12% among 420,000; chicken DT40 Tdp1-/-;hTDP1 cells + 20 nM CPT, ATP luminescence, 48 h; further: nearly all actives have a fitted effect of over 55% in size
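Chicken DT40 Tdp1-/- cells complemented with human TDP1, 400 cells/well, exposed to compounds plus 20 nM camptothecin for at least 48 h at 37 C; viability read as ATP content by CellTiter-Glo luminescence.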
Starred values were filed as active, the others as inactive; i = inactive; ? = inconclusive; nt = not tested or not shown; ! = not active in a repeat; [ ] = remark or other dose. The call rests on the fitted dose curve; in most records, active means well fitted curve in the direction sought with a large enough effect; inconclusive means small, poorly fitted or top-dose-only effect, or another doubt; inactive means no such curve, though single readings can be large; an effect the other way counts as inactive or inconclusive. Unless noted, on the % scale 0 is the no-effect control and ±100 the full control effect; potency means the concentration at half of the fitted maximal effect.

SMILES | KB-3-1 tox | HT1080 IDH1KD tx | KB-V1 cytotox | HT1080-NT tox | TDP1 cell noCPT | DT40 TDP1 CPT
COc1cccc(C2c3c(oc4cc(C)c(C)cc4c3=O)C(=O)N2CCCN(C)C)c1 (configuration not stated) | i | -5% | i | -12% | -19% | -10%
Fc1cccc(-n2cc(-c3ccccc3)c3c(=S)nc[nH]c32)c1 | ? | ? | i | -14% | 21µM* | ?
COc1cccc(CNC(=O)Cn2c(SCC(=O)Nc3ccc(C)c(C)c3)nc3ccccc32)c1 | i | nt | ? | nt | ? | ?
CCOc1ccc(NC(=O)CN2CCN(c3ccc(F)cc3)CC2)cc1S(=O)(=O)N1CCCC1 | i | -12% | i | -14% | ? | ?
CN(CCN(C)c1nc(-c2cccs2)nc2ccccc12)C(=O)OC(C)(C)C | nt | -25% | nt | -21% | 14µM* | 10µM*
Oc1cccc(Nc2nc(NCC3CCCO3)c3ccccc3n2)c1 (configuration not stated) | ? | -23% | 18µM* | ? | 15µM* | 16µM*
Cc1cnc(C(=O)OCC(=O)NCc2cccc(Cl)c2)cn1 | i | 0% | i | -4% | 1% | -1%
COc1cc(C(=O)OCC(=O)N2CCCC2=O)cc(OC)c1C | i | -1% | i | -3%[9.24 µM] | 17% | 2%
COc1ccc([C@H]2CC(=O)C[C@@H](CCn3cc(C)nn3)O2)cc1 | i | 15% | i | 14% | -14% | 1%
Cc1ccc(C(=O)Nc2ccccc2C(=O)O)cc1S(=O)(=O)Nc1ccccc1 | i | 1% | i | 3% | 23µM* | -29%
O=C(O)c1ccccc1C(c1ccc(O)cc1)c1ccc(O)cc1 | i | 8% | i | 17% | -1% | -9%
COc1ccc(Nc2nc(NCC3CCCO3)nc(N)c2[N+](=O)[O-])cc1 (configuration not stated) | i | -14% | i | 3% | ? | ?
CC1(C)CC(=O)C=C(c2cccc(OC(=O)c3ccc(-c4ccccc4)cc3)c2)C1=O | i | -6% | i | -1% | ? | -8%
CCOC(=O)[C@H]1[C@H]2COc3ccc(Cl)cc3[C@@H]2N2C(=O)c3ccc(Cl)cc3NC(=O)[C@@]12C | ? | -24% | i | ? | 18µM* | ?
O=C(NCCC1CCCCN1S(=O)(=O)c1ccccc1)C(=O)NCc1ccc(F)cc1 (configuration not stated) | i | -8% | i | -8% | 18µM* | ?
CC1CCCCN1Cc1c(O)ccc2c(=O)c(-c3nc4ccccc4s3)c(N)oc12 (configuration not stated) | i | ? | i | ? | 23µM* | ?
CCCCN(CC)CCNC(=O)C1CCN(c2nnc(C)c3c(C)n(-c4ccc(C)cc4)nc23)CC1 | nt | nt | nt | nt | 21µM* | ?
COc1ccc(OC)c(/C(C)=N/Nc2ccc(C(=O)O)cc2)c1 | i | 12% | i | 0% | -11% | -6%
O=C(Nc1cccc([N+](=O)[O-])c1)C12CC3CC(C1)CC(n1cnc([N+](=O)[O-])n1)(C3)C2 | i | -1% | i | 0% | ? | 26µM*
CCCn1c(NC(=O)C2CCN(S(=O)(=O)c3cccs3)CC2)nc2ccccc21 | 23µM* | ? | ? | ? | 16µM* | 15µM*
Cn1c(=O)[nH]c(=O)c2c1nc(N1CCOCC1)n2CCSc1nnnn1-c1ccccc1 | i | 15% | i | 15% | 18% | -10%
N#Cc1ccc(CN2CCCC3(CCN(C(=O)c4csnn4)CC3)C2)cc1 | nt | nt | nt | nt | ? | 0%
CCC1CCCCN1CCCNC(=O)c1cc2c(=O)n(CC)c3ccccc3c2s1 (configuration not stated) | ? | nt | i | nt | ? | ?
CSc1cccc(N2C(=O)N(CC(=O)NCc3ccccc3Cl)c3ccccc3S2(=O)=O)c1 | i | nt | i | nt | 16µM* | ?
COc1cc(/C=C2\SC(N)=NC2=O)ccc1OCC(=O)Nc1ccccc1C | i | ? | i | ? | 9.2µM* | ?
SMILES | KB-3-1 tox | HT1080 IDH1KD tx | KB-V1 cytotox | HT1080-NT tox | TDP1 cell noCPT | DT40 TDP1 CPT
CCOC(=O)C1CCC(CN(Cc2cccc(Br)c2)S(=O)(=O)c2ccc(Cl)cc2)CC1 (configuration not stated) | i | nt | i | nt | 21µM* | 29µM*
CCCn1c(C)cc(C(=O)COc2ncnc3sccc23)c1C | ? | ? | i | -10% | ? | ?
COc1ccccc1N1CSC2=C(C#N)C(c3ccc(SC)cc3)CC(=O)N2C1 (configuration not stated) | i | 0% | ? | 0% | 23µM* | ?
Cc1ccc(C)c(N2CCN(c3nc4ccccc4c(=O)n3-c3ccccc3)CC2)c1 | nt | nt | nt | nt | 9.2µM* | 10µM*
CN(C)C(=O)CSc1cccc2cccnc12 | ? | ? | ? | ? | 4.6µM* | 4.6µM*
Cc1ccc(C(O)c2ncc(-c3cccc(C(F)(F)F)c3)[nH]2)cc1F (configuration not stated) | i | ? | i | ? | 13µM* | 26µM*
COc1cccc(NC(=O)C2CCN(S(=O)(=O)c3ccc4c(c3)NC(=O)CO4)CC2)c1 | i | -11% | i | -22% | ? | 23µM*
CC(C)CC(NC(=O)OC(C)(C)C)c1cn([C@@H](CCCCNC(=O)OC(C)(C)C)C(=O)N2CCN(C(=O)OC(C)(C)C)CC2)nn1 (some centres not stated) | i | -6% | i | -6% | 3.7µM* | 5.8µM*
Cc1ccc(CNC(=O)c2cccc(-n3cnc4cccnc43)c2)cc1 | i | nt | i | nt | ? | ?
COCCCN(C(=O)CC1OC(=O)c2ccccc21)c1c(N)n(Cc2ccccc2)c(=O)[nH]c1=O (configuration not stated) | i | 4% | i | -2% | 4% | 5%
CCOC(=O)C1=C(C)N=c2s/c(=C\c3cccc(OCC(=O)O)c3)c(=O)n2C1c1ccccc1OC (configuration not stated) | i | 17% | i | 8% | -9% | -22%
Cc1ccc(-c2cc3c(n2-c2ccc(F)cc2)CC(C)(C)CC3=O)cc1 | i | nt | i | nt | 18µM* | 16µM*

Screening data from PubChem BioAssay.
